Publication PMC5700166
Numbering of substitutions follows the chain as printed.

Assays:
Assay in all cases: protein-binding microarray (PBM); PBM: ~300 nM protein, 6 mM HEPES pH 7.8, 80 mM KCl, 0.5 mM EDTA, 0.5 mM EGTA, 6% glycerol, 35 ng/ul poly-dIdC, 1% milk, 1 h, room temperature; Ap Aiptasia and Nv Nematostella (sea anemones) / Co Capsaspora / Aq Amphimedon (sponge) / Dm Drosophila / Hu human; RHD is the Rel homology domain; high values mean tight binding
Conditions in all cases: dsDNA, one strand shown
[1] = target: T1, GST-Ap-NF-kB RHD (Exaiptasia pallida (Aiptasia), UniProt A0A913YAJ5 2-422)
T1 sequence: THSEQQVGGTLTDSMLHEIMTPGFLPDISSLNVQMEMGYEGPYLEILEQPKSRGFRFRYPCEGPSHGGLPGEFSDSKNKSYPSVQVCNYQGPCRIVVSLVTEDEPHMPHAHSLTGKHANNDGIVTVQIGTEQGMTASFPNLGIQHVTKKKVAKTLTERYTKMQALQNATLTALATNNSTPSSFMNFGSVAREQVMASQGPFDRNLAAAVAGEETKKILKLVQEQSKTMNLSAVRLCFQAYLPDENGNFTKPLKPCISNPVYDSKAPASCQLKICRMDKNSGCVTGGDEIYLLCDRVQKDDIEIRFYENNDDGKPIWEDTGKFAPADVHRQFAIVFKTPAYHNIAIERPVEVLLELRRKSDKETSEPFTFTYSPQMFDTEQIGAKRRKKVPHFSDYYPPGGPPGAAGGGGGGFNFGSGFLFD

[2] = target: T2, GST-Nv-NF-kB (Cys allele) (Nematostella vectensis, UniProt E5G601 2-411)
T2 sequence: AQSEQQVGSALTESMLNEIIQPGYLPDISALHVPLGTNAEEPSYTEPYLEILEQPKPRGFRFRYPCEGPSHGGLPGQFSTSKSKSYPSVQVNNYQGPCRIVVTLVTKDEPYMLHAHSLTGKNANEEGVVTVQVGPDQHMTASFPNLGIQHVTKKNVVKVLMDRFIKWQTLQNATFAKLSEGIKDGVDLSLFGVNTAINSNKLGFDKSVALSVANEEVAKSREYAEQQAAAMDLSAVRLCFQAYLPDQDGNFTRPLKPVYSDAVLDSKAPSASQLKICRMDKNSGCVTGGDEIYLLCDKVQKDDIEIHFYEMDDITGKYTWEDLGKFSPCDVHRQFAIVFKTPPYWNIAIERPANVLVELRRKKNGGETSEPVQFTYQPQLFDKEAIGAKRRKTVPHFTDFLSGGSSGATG

[3] = target: T3, GST-Nv-NF-kB (Ser allele) (Nematostella vectensis, UniProt A7UNT2 2-411)
T3 sequence: T2 sequence with Q21R, C66S, S207N, E215Q, V217A, E225K, A268E, D399E

[4] = target: T4, GST-Co-NF-kB (Capsaspora owczarzaki, UniProt F1ARL5 200-546)
T4 sequence: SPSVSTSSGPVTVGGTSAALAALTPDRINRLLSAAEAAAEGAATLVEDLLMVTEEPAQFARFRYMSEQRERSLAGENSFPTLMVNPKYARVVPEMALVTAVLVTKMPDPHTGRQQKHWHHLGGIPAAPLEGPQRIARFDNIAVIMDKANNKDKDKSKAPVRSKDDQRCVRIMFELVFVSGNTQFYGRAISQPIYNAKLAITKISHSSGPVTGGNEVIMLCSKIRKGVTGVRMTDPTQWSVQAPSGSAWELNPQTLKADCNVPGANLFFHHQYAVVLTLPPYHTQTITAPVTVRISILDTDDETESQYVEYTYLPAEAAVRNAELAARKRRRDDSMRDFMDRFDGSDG

[5] = target: T5, GST-Dm-Relish (Drosophila melanogaster, UniProt Q94527 99-473)
T5 sequence: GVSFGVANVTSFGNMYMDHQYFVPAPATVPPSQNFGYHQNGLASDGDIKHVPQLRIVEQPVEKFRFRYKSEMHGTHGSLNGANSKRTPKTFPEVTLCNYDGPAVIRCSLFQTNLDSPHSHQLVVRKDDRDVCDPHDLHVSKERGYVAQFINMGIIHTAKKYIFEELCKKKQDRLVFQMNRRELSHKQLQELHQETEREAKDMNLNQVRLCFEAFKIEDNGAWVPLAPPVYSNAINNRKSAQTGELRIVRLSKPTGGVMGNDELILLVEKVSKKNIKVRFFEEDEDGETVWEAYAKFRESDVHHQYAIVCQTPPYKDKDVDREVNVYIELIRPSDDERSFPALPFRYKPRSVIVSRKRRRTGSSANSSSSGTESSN

[6] = target: T6, GST-Aq-NF-kB (Amphimedon queenslandica, UniProt A9Y5G7 2-389)
T6 sequence: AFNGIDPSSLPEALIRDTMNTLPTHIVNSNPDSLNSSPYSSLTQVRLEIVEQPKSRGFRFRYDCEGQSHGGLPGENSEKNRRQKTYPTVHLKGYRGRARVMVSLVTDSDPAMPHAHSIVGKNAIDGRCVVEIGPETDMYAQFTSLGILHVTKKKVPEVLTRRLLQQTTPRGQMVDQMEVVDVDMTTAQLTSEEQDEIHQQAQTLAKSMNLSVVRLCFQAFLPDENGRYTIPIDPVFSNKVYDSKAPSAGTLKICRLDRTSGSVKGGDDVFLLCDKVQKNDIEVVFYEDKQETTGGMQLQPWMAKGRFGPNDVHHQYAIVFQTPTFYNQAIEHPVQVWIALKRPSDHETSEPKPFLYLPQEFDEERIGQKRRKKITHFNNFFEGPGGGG

[7] = target: GST-Hu-p50 (Homo sapiens, UniProt P19838 7-356)
Sequence of GST-Hu-p50 (P19838 7-356): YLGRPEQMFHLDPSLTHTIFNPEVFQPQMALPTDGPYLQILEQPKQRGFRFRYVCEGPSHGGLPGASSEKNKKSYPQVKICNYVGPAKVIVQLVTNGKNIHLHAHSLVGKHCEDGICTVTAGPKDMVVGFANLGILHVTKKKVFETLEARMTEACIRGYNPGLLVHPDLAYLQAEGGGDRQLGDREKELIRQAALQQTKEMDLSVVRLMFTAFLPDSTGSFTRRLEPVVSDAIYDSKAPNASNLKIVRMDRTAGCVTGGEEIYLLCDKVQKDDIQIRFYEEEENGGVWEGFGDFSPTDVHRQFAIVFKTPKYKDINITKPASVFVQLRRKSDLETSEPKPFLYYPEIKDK

Row | Sequence | binding signal [1] [z-score] | binding signal [2] [z-score] | binding signal [3] [z-score] | binding signal [4] [z-score] | binding signal [5] [z-score] | binding signal [6] [z-score] | binding signal [7] [z-score]
1 | CCGATTAACATCAGGGGACCACCTGATGTTAATCGGGTCTTGATTCGCTTGACGCTGCTG | 4.71 | 3.46 | 2.99 | 2.22 | 6.1 | 4.66 | 3.71
2 | CCGATTAACATCAAGGGGATCCCTGATGTTAATCGGGTCTTGATTCGCTTGACGCTGCTG | 9.22 | 6.41 | 7.34 | 3.82 | 10.3 | 6.69 | 5.5
3 | CCGATTAACATCAGGCAATCCCCTGATGTTAATCGGGTCTTGATTCGCTTGACGCTGCTG | 7.27 | 7.19 | 6.86 | 1.6 | 6.78 | 7.01 | 5.39
4 | CCGATTAACATCACGGGGATTCCTGATGTTAATCGGGTCTTGATTCGCTTGACGCTGCTG | 9.77 | 9.58 | 8.87 | 4.28 | 10.6 | 7.41 | 6.46
5 | CCGATTAACATCAGAAAACCCCCTGATGTTAATCGGGTCTTGATTCGCTTGACGCTGCTG | 10.8 | 10 | 11 | 4.05 | 10 | 8.84 | 8.24
6 | CCGATTAACATCAAAAACCCCCATGATGTTAATCGGGTCTTGATTCGCTTGACGCTGCTG | 9.51 | 8.21 | 9 | 3.93 | 9.82 | 7.68 | 7.91
7 | CCGATTAACATCAACACCCCCCTTGATGTTAATCGGGTCTTGATTCGCTTGACGCTGCTG | 4.56 | 3.85 | 3.96 | 2.8 | 5.23 | 5.24 | 4.37
8 | CCGATTAACATCAAGGGGGTACCTGATGTTAATCGGGTCTTGATTCGCTTGACGCTGCTG | 5.62 | 3.48 | 4.15 | 2.65 | 3.15 | 3.5 | 3.89
9 | CCGATTAACATCACATCTCCCCCTGATGTTAATCGGGTCTTGATTCGCTTGACGCTGCTG | 6.34 | 4.75 | 5.94 | 7.54 | 2.35 | 4.36 | 5.73
10 | CCGATTAACATCACAGAACCCCCTGATGTTAATCGGGTCTTGATTCGCTTGACGCTGCTG | 7.53 | 5.51 | 7.39 | 2.33 | 7.46 | 5.42 | 6.43
11 | CCGATTAACATCACAGTTTCCCCTGATGTTAATCGGGTCTTGATTCGCTTGACGCTGCTG | 6.64 | 7.28 | 10.3 | 7.74 | 3.35 | 4.9 | 5.61
12 | CCGATTAACATCAAAATTCCCCATGATGTTAATCGGGTCTTGATTCGCTTGACGCTGCTG | 8.8 | 9.9 | 10.5 | 7.72 | 7.31 | 7.95 | 6.99
13 | CCGATTAACATCAGGGAAATCTATGATGTTAATCGGGTCTTGATTCGCTTGACGCTGCTG | 3.65 | 5.31 | 6.44 | 4.52 | 1.64 | 4.71 | 4.1
14 | CCGATTAACATCAGGGGGGAAAATGATGTTAATCGGGTCTTGATTCGCTTGACGCTGCTG | 7.23 | 6.13 | 8.77 | 11.5 | 4.99 | 6.28 | 7.08
15 | CCGATTAACATCAGAATTCCCCCTGATGTTAATCGGGTCTTGATTCGCTTGACGCTGCTG | 10.1 | 11.8 | 11.7 | 10.8 | 8.22 | 8.47 | 8.34
16 | CCGATTAACATCACGGGGAAATCTGATGTTAATCGGGTCTTGATTCGCTTGACGCTGCTG | 7.76 | 8.56 | 10.6 | 10.1 | 6.19 | 6.37 | 6.25
17 | CCGATTAACATCAGAATTTCCCATGATGTTAATCGGGTCTTGATTCGCTTGACGCTGCTG | 3.88 | 5.46 | 4.83 | 4.63 | 3.42 | 5.17 | 4.04
18 | CCGATTAACATCAGAAATTTCCCTGATGTTAATCGGGTCTTGATTCGCTTGACGCTGCTG | 5.84 | 8.58 | 8.13 | 5.21 | 4.81 | 7.73 | 5.92
19 | CCGATTAACATCAAAGGACCCCCTGATGTTAATCGGGTCTTGATTCGCTTGACGCTGCTG | 4.81 | 2.82 | 3.92 | 2.19 | 4.18 | 3.79 | 3.2
